# Measurements taken from PubChem BioAssay AID652067 (The Scripps Research Institute Molecular Screening Center, 2013).
# About 5,400 (1.5%) of roughly 370,000 compounds were called active. Only a selection was taken, and actives are over-represented in it overall. Unmarked numbers belong to inactive results.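 How the source made its calls: active means activation above the mean of all tested compounds plus 3 SD (cut at about 5.5% in these data); inactive means the rest.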
# Tested on: DAF-12 nuclear receptor (Haemonchus contortus)
# Assay: H. contortus DAF-12 nuclear receptor activators, primary screen, cell-based, luminescence, HEK293, lit1-tk-luc reporter (AID 652067);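 further: 100% = response to 3 µM Δ7-dafachronic acid high control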
# Details: HEK293 hcDAF-12 lit1-tk-luc reporter, at 6.8 µM, active compounds read high, 0% DMSO, 100% Δ7-dafachronic acid
row,Structure (SMILES),activation
1,N/C(=N\OC(=O)CCC1CCCCC1)c1ccccn1,4.24%
2,CCS(=O)(=O)N1Cc2ccccc2CC1C(=O)Nc1ccc(OC)cc1OC (stereo unspecified),-0.97%
3,Cc1c(C)n2c(SCC(=O)NC3CCCC3)nnc2[nH]c1=O,-0.71%
4,CC(C)CNc1cccc2c1S(=O)(=O)N[C@H](C)CO2,-1.2%
5,COc1ccc(-n2nnnc2-c2nc3ccccc3s2)cc1,9.22% (active)
6,CC1CCN(c2ccc(C(=O)O)cc2NS(=O)(=O)c2ccc(Br)s2)CC1,0.68%
7,CCCCCCN1CCS(=O)(=O)N(Cc2ccc(C(F)(F)F)cc2)C(C(=O)OC)C1 (stereo unspecified),-2.04%
8,CCOC(=O)c1csc(NC(=O)C2CCCN(S(=O)(=O)c3ccc(Cl)s3)C2)n1 (stereo unspecified),-2.96%
9,Cn1c(=O)cc(SCC(=O)N2CCN(C(=O)c3ccco3)CC2)c2ccccc21,-0.81%
10,COc1ccc(-c2ccccc2C2Cc3nnccc3CN2C(=O)Nc2ccccc2)cc1 (stereo unspecified),-1.19%
11,FC(F)(F)c1ccccc1Cc1c(-c2ccccc2)nc2c3ccccc3ccn12,5.96% (active)
12,COC(=O)[C@]12C[C@H](CC(=O)NCCc3ccccc3OC)C(=O)N(Cc3ccccc3)C1=C[C@H](C(C)C)O[C@@H]2C1CC1,-0.81%
13,O=C(NC1=CC(=O)c2ccccc2C1=O)c1ccccc1,-0.21%
14,Cn1c(=O)cc(SCC(=O)N2CCCC2)c2cc(Cl)ccc21,0.28%
15,COc1ccc([C@H]2[C@H](C(C)=O)N3N=Cc4ccccc4C3C23C(=O)OC(C)(C)OC3=O)cc1 (stereo partly specified),-0.72%
16,O=S1(=O)c2c(cccc2N2CCCCC2)O[C@H](COCc2ccccc2)CN1C1CC1,-2.09%
17,CC(C)(C)C1CCC(=NNC(=O)c2ccc(Br)o2)CC1 (stereo unspecified),0.02%
18,CCOc1ccccc1NC(=O)c1cccnc1,-0.55%
19,CCc1c(-c2ccccc2OC)ncn1CCc1ccccc1OC,-2.85%
20,COC(=O)c1c(-c2ccc(OC)cc2)c2c(c3c4cc(OC)ccc4n(S(=O)(=O)c4ccc(F)cc4)c13)C(=O)N(C)C2,-2.09%
21,O=C(NCCOc1ccccc1)c1ccccc1F,6.22% (active)
22,COc1ccc(-c2cc3ncccc3cn2)cc1,7.99% (active)

row,Structure (SMILES),activation
1,COC(=O)c1cc(C(=O)OC)cc(N2C(=O)CC(N3CCN(c4ccccc4)CC3)C2=O)c1 (stereo unspecified),0.25%
2,COC(=O)[C@]12C[C@H](CC(=O)NCC34CC5CC(CC(C5)C3)C4)C(=O)N(Cc3ccc(Cl)cc3Cl)C1=C[C@H](COCc1ccccc1)O[C@@H]2C,-1.65%
3,O=C(NC1CCCC1)c1cc(-c2ccccc2)on1,4.69%
4,Cc1csc(SCC(=O)Nc2ccc(C)c(S(=O)(=O)N(C)C)c2)n1,-0.11%
5,O=C(NC1CCCCC1)C(c1cc2ccccc2o1)n1c(=O)c(-c2ccco2)nc2ccccc21 (stereo unspecified),9.06% (active)
6,Cc1ccc(SCCC(=O)NC(C(C)C)C(C)C)cc1,-0.97%
7,N#Cc1ccccc1NC(=O)COc1c(Br)cc(Br)c2cccnc12,5.88% (active)
8,Cc1ccc(-n2c(SCC(=O)Nc3ccc(S(=O)(=O)Nc4nccs4)cc3)nnc2-c2ccncc2)cc1,-0.82%
9,Cn1c(NC(=O)c2ccccc2)nc2ccccc21,14.3% (active)
10,CC1=C(N2CCN(c3ncccn3)CC2)CCC1=O,-1.78%
11,COC(=O)[C@]1(Cc2ccccc2)NC=C(C(=O)c2ccccc2)[C@@H]1c1cccc(OC)c1,-0.48%
12,COC(=O)C1CN(CC(C)C)CCS(=O)(=O)N1Cc1ccc(C)cc1 (stereo unspecified),-1.58%
13,CCCCN(C)C(=O)c1ccc2c(c1)N(CC)C(=O)c1ccccc1S2(=O)=O,6.63% (active)
14,Cc1ccc(C2=CCN(C)C(=O)N2c2ccc(Cl)cc2)cc1,-0.28%
15,CCOC(=O)[C@]12CCCCC/C=C\1N(Cc1ccc(OC)cc1)C(=O)[C@H]2CC(=O)N1CCOCC1,4.16%
16,O=C(/C=C/c1ccccc1[N+](=O)[O-])OCC(=O)N1CCCC1,3.54%
17,CN(C(=O)Cn1nnc(-c2ccc(F)cc2)n1)C1CCS(=O)(=O)C1 (stereo unspecified),0.43%
18,O=C(CSc1nnc(COc2ccccc2)n1Cc1ccco1)c1ccc2ccccc2c1,-2.67%
19,CCn1c(SCC(=O)NCC2CCCO2)nc2ccccc21 (stereo unspecified),1.17%
20,Nc1ccc(C(=O)Nc2ccccc2N)cc1,10.3% (active)
21,CCSc1nnc(-c2cc3c(s2)-c2ccccc2CC3)o1,2.59%
22,CCOC(=O)Cn1c2c(n(-c3ccc(F)cc3)c1=O)C=C(c1ccccc1)[C@@H](C)C(C(=O)N(C)C1CCCCC1)=C2,-0.1%

row,Structure (SMILES),activation
1,COC(=O)[C@H](CC(C)C)NS(=O)(=O)c1c(F)cccc1F,0.07%
2,O=C(O)c1cccc(NC(=S)N/N=C/c2c[nH]c3ccccc23)c1,5.99% (active)
3,CCOC(=O)c1cn[nH]c1NC(=S)Nc1ccccc1,7.58% (active)
4,N#Cc1c(NC(=O)c2ccc(N3CCOCC3)c([N+](=O)[O-])c2)sc2c1CCCC2,-0.5%
5,COc1cccc(OC)c1C(=O)N1CCN(Cc2cccnc2)CC1,-1.19%
6,Cc1ccc(NC(=O)CC2C(=O)N(Cc3ccccc3)C(=S)N2NC(=O)c2cccc(F)c2)c(C)c1 (stereo unspecified),0.38%
7,COC(=O)[C@]12C[C@H](CC(=O)NCc3ccccc3)C(=O)N(CCC3=CCCCC3)C1=C[C@H](C(C)(C)C)O[C@@H]2C,0.06%
8,Cc1cc(NS(=O)(=O)c2ccc(NC(=O)CSc3nnc(-c4ccc(C(C)(C)C)cc4)n3Cc3ccco3)cc2)nc(C)n1,-0.89%
9,O=C(CSc1nc2ccccc2nc1N1CCCCC1)N1CCN(S(=O)(=O)c2cccc([N+](=O)[O-])c2)CC1,-0.06%
10,O=C(CSc1nnc(-c2ccccn2)n1-c1ccc(Cl)cc1)Nc1ccccc1-c1ccccc1,-4.12%
11,Cn1cccc1C(=O)N1CCc2ccccc2C1,0.07%
12,CN(CCO)c1ccc(/C=N/Nc2nncc3ccccc23)cc1,5.57%
13,c1ccc(-n2ncc3c(N4CCCC4)ncnc32)cc1,6.43% (active)
14,CC(NC(=O)C(=O)N/N=C/c1ccc(Cl)cc1)c1ccccc1 (stereo unspecified),-1.03%
15,CC(=O)Nc1cccc(C(=O)OCC(=O)NCc2cc(C)c(O)c(C)c2)c1,1.87%
16,NC(=O)c1ncn([C@@H]2O[C@H](C(=O)O)[C@@H](O)[C@H]2O)n1,-0.43%
17,C[C@H](NC(=O)c1ccccc1)C(=O)OCC(=O)c1c[nH]c2ccccc12,4.62%
18,Cc1nc2ccccc2nc(C)c1=NOCc1ccc(Cl)cc1Cl,6.04% (active)
19,CSCCC(NC(=O)c1ccco1)C(=O)Nc1cc(C)ccn1 (stereo unspecified),5.45%
20,CCC(=O)OCCCN1C(=O)CCC12CCC(c1ccccc1)CC2 (stereo unspecified),-1.9%
21,COc1ccc(C(=O)OCCN2CCN(C3CN(Cc4cn(Cc5ccccc5F)nn4)S(=O)(=O)C3)CC2)cc1OC (stereo unspecified),-3.13%
22,O=C(COc1cccc(Cl)c1)NCc1ccccc1,6.74% (active)

row,Structure (SMILES),activation
1,CC(C)(C)C(=O)Nc1ccc(C(=O)N/N=C/c2ccccc2OC(=O)c2ccc(Cl)cc2Cl)cc1,-1.06%
2,COc1ccc(OC)c(NC(=O)c2cccc(S(=O)(=O)N3CCN(C(C)=O)CC3)c2)c1,0.25%
3,Nc1ccc2nn(-c3ccc(Cl)cc3)nc2c1,12.2% (active)
4,C[C@@H]1ON(C)[C@H]2C[C@H]3c4[nH]c5cccc(-c6ccc7c(c6)OCO7)c5c4CCN3C[C@@H]12,-1.17%
5,FC(F)(F)c1cccc(Cn2ccc3ccc(-c4ccc5ccn(Cc6ccccc6)c5c4)cc32)c1,-1.69%
6,COCc1ccc(C(=O)N2CCc3c([nH]c4ccccc34)C2c2ccccn2)s1 (stereo unspecified),0.63%
7,CN(CC(=O)NC(=O)Nc1ccccc1F)Cc1ccccc1,-0.6%
8,CCCCCCCCN1C(=O)[C@@H](CC(=O)N2CCN(C(=O)OCC)CC2)C[C@@]2(C(=O)OC)C1=C[C@H](C1CCCC1)O[C@@H]2C,-0.68%
9,CCc1ccccc1NC(=O)CSc1nnc(-c2cccs2)o1,2.25%
10,Cc1ccc(Cc2c(-c3ccc(C)cc3)nc3c4ccccc4ccn23)cc1,4.63%
11,COc1ccc2c(CC(=O)OCC(=O)Nc3ccccc3[N+](=O)[O-])coc2c1,0.19%
12,Cn1c(SCc2nc3ccccc3s2)nnc1-c1ccc2c(c1)OCO2,3.52%
13,Cc1ccc(N(C(=O)CNC(=O)c2ccco2)C(C(=O)NC2CCCC2)c2ccncc2)cc1 (stereo unspecified),0.7%
14,O=C(NCCCn1ccnc1)c1cc(-c2ccccc2)on1,6.25% (active)
15,CCCCc1nc2ccccc2c(NC(=O)CN2CCN(C)CC2)c1CCC,0.46%
16,O=c1[nH]c(-c2ccccc2)cn1C1CCN(Cc2ccc(-c3nc4ccc(F)cc4nc3-c3ccccc3)cc2)CC1,0.07%
17,O=c1[nH]c(CCl)nc2cc(-c3ccc(Cl)cc3)sc12,7.46% (active)
18,CCCC[C@H](C(=O)N(CC)c1ccccc1)[C@@H](O)c1ccc2ccccc2c1,-1.18%
19,COc1ccccc1C1=Nc2cccc3cccc(c23)N1,-1.59%
20,CCNC(=O)c1cccc(NC(=O)C2CC(=O)N(CCc3ccccc3)C2)c1 (stereo unspecified),-0.37%
